High-throughput results (PubChem BioAssay)
CYP2C19 activ: human CYP2C19 activators, primary screen, biochemical, luminescence. recombinant CYP2C19, luciferin-H EGE luminescence; active compounds read high; 0 = fully inhibited enzyme, 1 = untreated enzyme. activation factor at 5 µM. 96,000 tested, under 10 active. AID 1025, 2008;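 active = activation factor of at least 2 at 5 µM in the primary screen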;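 note: 0 = wells with 2.5 mM tranylcypromine and 1 = vehicle-only wells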
Target sequence (P33261 whole entry, looked up): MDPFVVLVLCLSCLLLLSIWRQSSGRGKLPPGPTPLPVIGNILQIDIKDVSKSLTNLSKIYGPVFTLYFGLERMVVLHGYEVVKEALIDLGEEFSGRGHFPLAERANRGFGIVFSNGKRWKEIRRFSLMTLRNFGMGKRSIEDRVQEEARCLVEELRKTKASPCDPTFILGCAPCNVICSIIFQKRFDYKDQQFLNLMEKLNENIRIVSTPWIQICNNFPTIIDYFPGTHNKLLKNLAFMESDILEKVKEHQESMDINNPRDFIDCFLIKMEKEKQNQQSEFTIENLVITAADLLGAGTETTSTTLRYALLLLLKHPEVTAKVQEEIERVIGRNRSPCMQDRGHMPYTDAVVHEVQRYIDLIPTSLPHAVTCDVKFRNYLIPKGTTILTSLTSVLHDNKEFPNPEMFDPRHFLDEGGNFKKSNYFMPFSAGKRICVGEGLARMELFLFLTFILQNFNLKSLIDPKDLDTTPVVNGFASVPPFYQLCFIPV
Cav32 inh: Cav3.2 calcium influx blockers – cell-based, Fluo-4 calcium fluorescence, FDSS, MLSMR library, primary screen. B-score at 10 µM. Voltage-dependent T-type calcium channel subunit alpha-1H (Homo sapiens), O95180. 100,000 tested, 4% active. Cav3.2-expressing cells; active compounds read low. AID 449739, 2010;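 active = single-dose well whose peak fluorescence ratio is a statistical outlier from its plate by either plate-standardised score or position-corrected B-score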
CYP2C19 inh: blockers of cytochrome P450 2C19 activity – biochemical, luminescence, ADME assay, primary screen; inhibition, % at 5 µM; AID 778, 2007; P33261; 96,000 tested, 21% active; CYP2C19 Supersomes, luciferin-H EGE luminescence, 30 min;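 active = CYP2C19 inhibition above a set limit at 5 µM in the primary screen, cut at about 50% in these data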;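 note: plate controls were negative control wells for no effect and 2.5 mM tranylcypromine positive control for full effect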
CYP2C9 inh: blockers of cytochrome P450 2C9 activity – biochemical, luminescence, ADME assay, primary screen; P11712; CYP2C9 Supersomes, luciferin-H conversion; inhibition, % at 5 µM; 96,000 tested, 20% active;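 active = blocking of liver enzyme CYP2C9 beyond about 50% at 5 µM, limit read from the data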
CYP2C9 act: human CYP2C9 activators, primary screen, biochemical, luminescence | recombinant CYP2C9, luciferin-H conversion; active compounds read high; factor 1 = untreated enzyme, 0 = blocked | Cytochrome P450 2C9 (Homo sapiens), P11712 | activation factor at 5 µM | 96,000 tested, 1.4% active | AID 1024, 2008;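 active = activation factor of 2 or more for CYP2C9 at a 5 µM dose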;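 note: 0 = sulfaphenazole-blocked wells and 1 = vehicle-only wells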
The depositor's hits bear a star; . = no result shown. Shown are actives, neighbours in structure and some others; about 27% of the full set was active somewhere.

SMILES	CYP2C19 activ	Cav32 inh	CYP2C19 inh	CYP2C9 inh	CYP2C9 act
O=C(NN1C(=O)c2ccccc2C1=O)C1CCCCC1	0.9	1.1	12	5	1
O=C(CSc1nnc(C2COc3ccccc3O2)o1)NC1CCCCC1 (stereo not given)	0.5	-0.43	50*	58*	0.4
CCOC(=O)Cc1nnc2c(Nc3ccc(Cl)cc3)nc3nonc3n12	1	0.28	2	16	0.8
O=C(Cn1c(=O)oc2cc(S(=O)(=O)N3CCCC3)ccc21)NC1CCCc2ccccc21 (stereo not given)	0.9	.	12	58*	0.4
Oc1ccc(NCc2ccccc2OCc2ccccc2F)cc1	0.5	-1.4	52*	47	0.5
COc1ccc(CNC(=O)CSc2nnc(Cn3nnc4ccccc43)n2C)cc1	0.8	-0.29	18	2	1
Cc1c(/C=N/NC(=O)c2cc(=O)[nH]c(=O)[nH]2)c2ccccn2c1C(=O)c1ccccc1	0.9	-0.72	9	50*	0.5
O=C(c1cccs1)N1CCCc2ccccc21	0.4	0.19	64*	37	0.6
CCNc1nc(NCC)nc(Oc2ccc(N)cc2)n1	1.1	0.33	-12	3	1
CN1OC(COC(=O)c2ccc(Cl)cc2Cl)CC1c1ccccc1 (stereo not given)	0.9	-2	15	-29	1.3
Cc1cc(C)nc(SCC(=O)N/N=C/c2cccn2-c2cccc(C(F)(F)F)c2)n1	0.7	.	32	17	0.8
COc1ccccc1-n1c(CNc2ccc(F)cc2)nnc1SCC(=O)Nc1cc(C)on1	.	-0.39	.	.	.
Cc1ccc(Cn2c(NCCCn3ccnc3)nc3c2c(=O)n(C)c(=O)n3C)cc1	0	0.0076	98*	99*	0
CSc1ncccc1C(=O)OCC(=O)NC(N)=O	1.2	0.24	-24	-33	1.3
COc1cc2cc(CN(Cc3nnnn3Cc3ccco3)C3CCCCC3)c(=O)[nH]c2cc1OC	0.8	1.2	18	12	0.9
CCN1C=C(Cc2ccc(OC)cc2)C2=C(C1)C(c1ccc(OC)cc1)C(C#N)=C(N)O2 (stereo not given)	0.7	.	27	42	0.6
Cc1c(NC(=O)C2(c3ccccc3)CCCC2)c(=O)n(-c2ccccc2)n1C	0.9	0.85	7	-14	1.1
O=C(NCc1ccco1)C1(c2ccc(Br)cc2)CCCC1	0.7	-2	31	70*	0.3
O=C(/C=C/c1ccccc1)Nn1cnnc1	0.5	0.95	53*	54*	0.5
O=C(Nc1ccccc1)N(Cc1ccc(Cl)cc1)CC(O)C(F)(F)F (stereo not given)	0.6	0.91	37	53*	0.5
COC(=O)CCCc1nc2ccccc2s1	0.6	0.15	38	24	0.8
CCOC(=O)CNC(=O)c1sc2ncnc(N3CCc4ccccc4C3)c2c1C	0.2	.	79*	98*	0
Cc1ccccc1NC(=O)C1(NC(=O)c2cccc(N3C(=O)CSC3c3ccccc3)c2)CCCCC1 (stereo not given)	0.8	-10*	23	45	0.5
O=C1CC(O)(C(F)(F)F)Oc2c1ccc1ccccc21 (stereo not given)	0.2	-4.3*	84*	96*	0
NC(=O)C1(N2CCCCC2)CCN(CC(=O)Nc2ccccc2Sc2ccccc2)CC1	0.2	0.13	79*	50	0.5
SMILES	CYP2C19 activ	Cav32 inh	CYP2C19 inh	CYP2C9 inh	CYP2C9 act
CC(N1CCOC1=O)S(=O)(=O)c1ccccc1 (stereo not given)	1	-0.59	-2	-1	1
COc1ccc(OC)c(NC2c3ccccc3C(=O)N2c2cccnc2)c1 (stereo not given)	0.4	0.019	57*	67*	0.3
Cn1cccc1Cc1nnc(SCC(=O)Nc2ccc3c(c2)OCO3)n1-c1ccc(F)cc1	0.6	-8.5*	40	44	0.6
CSCC[C@H](NC(=O)C1CCN(S(=O)(=O)c2ccc(C)cc2)CC1)C(=O)NCc1ccco1	1.1	2.6	-6	-1	1
O=C(c1ccc(Cl)cc1)c1cnc2ccccn12	1.1	0.25	-7	0	1
Cc1nc(-c2ccccc2)cc(N2CCCC2)n1	0.5	-1.5	51*	30	0.7
O=C(NCc1ccccn1)C1(C(F)(F)F)C/C(=C\CCO)CCCO1 (stereo not given)	.	1.3	.	.	.
COc1cc(-c2nn3c(-c4ccccc4)nnc3s2)cc(OC)c1OC	0.3	1.8	74*	72*	0.3
CCOC(=O)C1=C(C)NC(C)=C(C(=O)OCC)C1/C=C/c1ccccc1	0.3	-1.8	68*	70*	0.3
Cc1ccc(S(=O)(=O)N2CCC(=O)N(C(COCc3ccc(C(F)(F)F)cc3)Cc3ccccc3)CC2)cc1 (stereo not given)	.	1.1	.	.	.
Cc1cccc(N2CCN(C(=O)c3ccccc3NC(=O)C3CC=CCC3C(=O)O)CC2)c1 (stereo not given)	0.9	0.53	10	27	0.7
CCOC(=O)CN1C(=O)N[C@@H](c2ccccc2)[C@H](C(C)=O)[C@H]1C	.	-0.42	.	.	.
Cc1nc2ccccc2n1CC(=O)N/N=C\c1ccccn1	1.1	1.2	-10	-2	1
c1csc(C(c2nnnn2C2CCCC2)N2CCCC3(CCCCC3)C2)c1 (stereo not given)	0.9	-5.7*	14	56*	0.4
COC(=O)c1cccc(NC(=O)NC2CCCN2S(=O)(=O)c2ccc(Cl)cc2)c1 (stereo not given)	0.8	-3.2	24	54*	0.5
Cn1c(CNC(=O)c2ccco2)nnc1SCC(=O)Nc1cccc(Br)c1	0.9	0.21	6	10	0.9
Cc1ccc(N(CC(=O)NCc2ccncc2)S(C)(=O)=O)cc1	.	0.63	.	.	.
CCCCCCn1c(-c2ccco2)nc2oc3cc(OC)ccc3c(=O)c2c1=O	0.1	0.7	93*	90*	0.1
Cc1cc(C)n(C(=O)c2ccc(NC(=O)C3COc4ccccc4O3)cc2)n1 (stereo not given)	0.6	-5	45	-67	1.7
Cc1cc(-c2nn3c(-c4ccccc4)nnc3s2)c2ccccc2n1	0.2	0.081	79*	32	0.7
C=CCn1c(-c2c[nH]c3ccccc23)n[nH]c1=S	0.8	-0.85	20	22	0.8
Cc1ccc(S(=O)(=O)NC2CCCC(C(=O)O)C2)cc1 (stereo not given)	1.1	0.56	-13	-13	1.1
COCCn1c(SCC(=O)N2CCCc3ccccc32)nc2c(c1=O)SC(C)C2 (stereo not given)	0.7	0.44	34	95*	0
CC(C)Oc1ccccc1C1CC(=O)Nc2cc3c(cc21)OCCO3 (stereo not given)	0	-2	96*	96*	0
Cc1ccc(-c2nc3ccccn3c2NCc2ccc3c(c2)OCO3)cc1	0.2	-4.4*	80*	72*	0.3
Cc1nc(C(=O)O)sc1C1(C)CC(c2cccc([N+](=O)[O-])c2)=NO1 (stereo not given)	.	0.18	.	.	.
COC(=O)CCC(=O)Nc1cccc(Br)c1	0.9	0.34	12	2	1
Cc1occc1-c1nc(-c2ccccn2)no1	0.2	2	76*	48	0.5
